In PubChem BioAssay AID1471 (National Center for Advancing Translational Sciences (NCATS), 2008):
Values joined by “and” are separate entries in the source; they are usually repeats but may differ in a detail not shown here. Equal values may be shown once. About 310 (0.13%) of roughly 230,000 compounds were called active. A call without a number means that no potency is given here. Inconclusive results (about 2%) are left out. This excerpt belongs to a sample that is enriched for actives. Values without a mark were called inactive. The call rests on the fitted dose curve; in most records, active means well fitted activation curve with a large enough effect; inconclusive means small, poorly fitted or top-dose-only effect; inactive means no such curve, though single readings can be large or run the other way.

Test: qHTS Multiplex Assay to Identify Dual Action Probes in a Cell Model of Huntington: Cytoprotection (ATP); further: nearly all actives have a fitted effect of over 45% in size;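 on cytoprotection (ATP increase): toxic huntingtin expression switched on by the ecdysone agonist tebufenozide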
Conditions: PC12 HTT-Q103 induced, ATP luminescence, 40 h; series mostly up to 56.4 µM
From the text: NIH Chemical Genomics Center [NCGC]
NIH Molecular Libraries Probe Production centers Network [MLPCN]
Assay Submitter (PI): Wei Zheng
Huntington's disease is a neurodegenerative disorder caused by a trinucleotide repeat expansion in Exon 1 of the Huntingtin gene. The CAG trinucleotide encodes glutamine and polyglutamine expansions cause cell death in selective areas of the brain. Huntington polyglutamine repeats have the tendency to form aggregates which are observable in later stages of the disease. The exact nature of the aggregates, whether toxic, protective, or insignificant, is unclear.
A stable PC12 cell line containing a gene fusion of Exon 1 of the Huntingtin gene linked to GFP under the control of the inducible ecdysone promoter were used as the cell-based model of Huntington Disease for high throughput screening. Exon 1 of the Huntingtin gene contained an expansion of 103 polyglutamines (Q103) which, when expressed, caused cell death and distinct, bright GFP aggregates. The amount of cell death and the size and intensity of GFP aggregates increased over time and induction level. The cell death were quantified with a measurement of ATP content in the cells. A maximal 40-50% of cell death was observed when the Huntington gene was induced in this cell line.
We optimized this assay in a homogeneous 1536 well format. A quantitative high throughput screen (qHTS) was conducted on the PC12 cells which were induced to express the toxic fusion construct. Small molecules which prevented cell death were identified by using a luminescent ATP quantification method (Perkin Elmer's ATPlite).
PC12 cells stably containing a construct with an ecdysone inducible promoter expressing GFP fused to the exon 1 of HTTQ103 (Huntington protein which containing a 103 ployglutamine expansion) were used.
NCGC Assay Protocol Summary:
Sequence, Parameter, Description
1, Reagent, 5 uL 1500 cells/well 1536 TC treated White clear bottom plate
2, Compound, 23 nL Tebufenozide inducer (100 nM final) to all columns
3, Compound, 23 nL 40 uM to 0.5 nM Libraries
5, Reagent, 5 ul ATPLite cell death assay reagent
6, Detector, 4 sec integration with a Viewlux Luminescent
Media consisted of phenol red free DMEM + 5% equine serum (Hyclone # SH30072.03 ), 5% supplemented Bovine Calf Serum (Hyclone # SH30074.03 ), 1x pen/strep, no G418
Control columns: 1 = DMSO, 2= 2 uM teb dilns (1:1), 4 = 100 nM Teb inducer. Sample columns received 100 nM Teb.
Potency means the concentration at half of the fitted maximal effect.

Structure (SMILES)	cytoprotection (ATP increase)	Potency
O=C1C=C(c2ccccc2)CCC1	inactive	–
COCCCNC(=O)Cn1cc(/C=C(\C#N)C(=O)N2CCN(c3ccccc3)CC2)c2ccccc21	1.65% [at 10 µM]	–
Cc1cccc(C)c1NC(=O)NC1=CCCN1C	inactive	–
COc1ccc(OC)c(NC(=O)c2cnn(-c3ccccc3Cl)c2NC(=O)c2ccco2)c1	inactive	–
NC(=O)c1c(NC(=O)CSc2nc(N)cc(=O)[nH]2)sc2c1CCCC2	2.28% [at 10 µM]	–
COC(=O)C1=C(C(=O)OC)[C@@H]2N(C)c3ccccc3[C@@]23C[C@@H](C(=O)OC)N(C(C)=O)C3=N1	0.243% [at 10 µM] and 2.58% [at 10 µM]	–
O=C1c2ccccc2NC(c2ccc(-c3cccc(Cl)c3)o2)N1O (stereo unspecified)	-70.6% [at 10 µM]	–
CCC(C)[C@@H](N)C(=O)O (stereo partly specified)	inactive	–
C=CCC1CCC(=O)N2CCCC12 (stereo unspecified)	inactive	–
O=C(OCc1ccccc1)c1ccc(O)cc1	inactive	–
CC(C)=CCC[C@]1(C)[C@@H](CC=C(C)C)C[C@@]2(CC=C(C)C)C(=O)[C@]1(C(=O)C(C)C)C(=O)C(CC=C(C)C)=C2O	inactive	–
C[C@]12CC[C@@H]3c4ccc(O)cc4C[C@@H](CCCCCCCCCS(=O)CCCC(F)(F)C(F)(F)F)C3[C@@H]1CC[C@@H]2O (stereo partly specified)	inactive	–
CC[C@H](C)[C@@H](NC(=O)O[C@@H]1C(=O)c2cc(OC)ccc2O[C@H]1c1cccc(OC)c1)C(=O)OC	inactive	–
CCCCS(=O)(=O)N1C2=NC(C(=O)OC)=C(C(=O)OC)[C@@H]3N(Cc4ccccc4)c4ccccc4[C@]23C[C@H]1C(=O)OC	21.8% [at 10 µM]	–
COC(=O)[C@@H]1CC2=CC(=O)CC[C@]2(C)[C@@]23O[C@@H]2C[C@@]2(C)[C@@H](CC[C@@]24CCC(=O)O4)[C@H]13	inactive	–
FCOC(C(F)(F)F)C(F)(F)F	inactive	–
O=C1OCCN1C(=O)[C@H]1[C@H](c2ccccc2)C(c2ccc(F)cc2)=NN1c1ccccc1	inactive	–
Cc1cc2oc(=O)cc(-c3ccccc3)c2c(C)c1-c1ccc(OC(F)(F)F)cc1	inactive	–
COc1ccccc1-n1nnnc1S(=O)(=O)Cc1ccc(Cl)cc1	–	25.1 µM (active)
COc1ccc(CCCOC(Cn2ccnc2)c2ccc(OC)cc2)cc1 (stereo unspecified)	inactive	–
O=C(c1cc2ccccc2o1)N1CCN(Cc2ccccc2)CC1	inactive	–
Cc1ccc(Nc2nc(N)nc(CSc3nnc(C)s3)n2)cc1	18.8% [at 10 µM]	–
CCCCCCCC/C=C\CCCCCCCC(=O)OC[C@H](CO)OC(C)=O	inactive	–

Structure (SMILES)	cytoprotection (ATP increase)	Potency
COc1cc2c(cc1OC)CC(=O)N(CCCN(C)C[C@H]1Cc3cc(OC)c(OC)cc31)CC2	inactive	–
COc1ccc(N=Nc2ccc(O)c(P(=O)(c3ccccc3)c3ccccc3)c2)cc1	13.4% [at 10 µM]	–
CCCCC/C=C\C/C=C\CCCCCCCCCC(=O)O	inactive	–
Cc1ccc(NC(=O)O[C@@H]2C(=O)c3cc(Br)ccc3O[C@H]2c2ccc3c(c2)OCO3)cc1Br	inactive	–
CC(C)(O)c1ccccc1CC[C@H](SCC1(CC(=O)O)CC1)c1cccc(/C=C/c2ccc3ccc(Cl)cc3n2)c1	inactive	–
CC1(OC(=O)c2ccc(Cl)nc2)C(=O)Cc2cc(-c3ccsc3)ncc2C1=O (stereo unspecified)	-9.48% [at 10 µM]	–
CCN1C(=O)N[C@@H](c2ccccc2)C(C(=O)OC)=C1C	-11.9% [at 10 µM]	–
CCOC(=O)N1CCN(CC(=O)Nc2ccc(F)cc2)CC1	-4.62% [at 10 µM]	–
CCn1c(-c2ccoc2C)n[nH]c1=S	–	5.62 µM (active)
CN(C)Cc1ccccc1C1(O)c2ccccc2CSc2ccccc21 (stereo unspecified)	inactive	–
COc1ccc(-c2nc(-c3ccccc3)no2)c(OC)c1	–	5.62 µM (active)
O=C(O)CCC(=O)O	inactive	–
Cc1csc(-c2coc3cc(O[C@@H]4O[C@H](CO)[C@@H](O)[C@@H](O)[C@H]4O)ccc3c2=O)n1	inactive	–
COc1ccc(-c2nc3c(c4c2C[C@H](c2ccccc2)OC4)CN(C(=O)c2cccnc2)CC3)c(C)c1	27.4% [at 10 µM]	–
COc1cccc(NC(=O)CN(C)CC(=O)Nc2ccc3c(c2)CCC3)c1	19.6% [at 10 µM]	–
CCCCCCCC[C@@H](O)/C=C/C=C/C=C\[C@@H](O)CCCC(=O)O	inactive	–
C=CCOC(=O)NC(c1ccc(F)c(F)c1)C(C(=O)COC)C(=O)OC (stereo unspecified)	inactive	–
CC(=O)N1CCN(CC(=O)Nc2ccc(SC(F)F)cc2)CC1	–	5.62 µM (active)
N#C/C(=C\C1=C(N2CCOCC2)C(=C\c2ccccc2)/CC1)C(=O)Nc1ccccc1F	6.74% [at 10 µM]	–
CC(C)(C)NCC(O)COc1cccc2[nH]c(=O)[nH]c12 (stereo unspecified)	inactive	–
CN(C)c1nc(N)nc(Cn2nnc(-c3ccc(C(F)(F)F)cc3)n2)n1	inactive	–
COC(=O)C1=C(C(=O)OC)[C@@H]2N(C)c3ccccc3[C@@]23C[C@@H](C(=O)OC)N(C(=O)c2ccco2)C3=N1	-6.19% [at 10 µM]	–
Oc1ccc(Cl)c2c1CCC2	inactive	–

Structure (SMILES)	cytoprotection (ATP increase)	Potency
CNC(=O)C1(C)C=CC2(CCCCC2)N1C(C)=O (stereo unspecified)	inactive	–
OCC(CO)NC1C[C@](O)(CO)[C@@H](O)[C@H](O)[C@H]1O (stereo partly specified)	inactive	–
COC(=O)C1=C(N)Oc2cc(C)[nH]c(=O)c2C1c1ccc(Cl)cc1 (stereo unspecified)	-1.17% [at 10 µM]	–
CC(N)(C(=O)O)c1ccc(-c2nn[nH]n2)cc1 (stereo unspecified)	inactive	–
COc1ccc(-c2[nH]nc(-c3ccccc3)c2-c2nc3ccccc3[nH]2)cc1	inactive	–
COCCNc1nc2nonc2nc1N(C)Cc1ccc(C)cc1	-6.59% [at 10 µM]	–
COC(=O)CC1c2ccccc2C(Cc2ccc(OC)cc2)=C(C)N1C(=O)OC (stereo unspecified)	-4.91% [at 10 µM]	–
COc1ccc(N2CCN(CCNC(=O)c3nnc(Cc4c(F)cccc4Cl)o3)CC2)cc1	7.41% [at 0.074 µM]	–
COc1ccc(/C=C2\NC(=O)[C@@H]3Cc4ccccc4CN3C2=O)cc1	inactive	–
CC(C)=CCN1CCC2(CCc3ccccc32)CC1	inactive	–
C/C=C/C=N/NC(=O)c1ccncc1	inactive	–
CC(=O)Oc1ccccc1C1=NN(C(C)=O)C(c2ccccc2)C1 (stereo unspecified)	inactive	–
COC(=O)c1c(CCl)noc1C(=O)NC(C)C	inactive	–
O=C(/C=C/c1cccc(F)c1)NC1CC1	inactive	–
COc1ccc(CC(N)C(=O)NC2C(O)[C@H](n3cnc4c(N(C)C)ncnc43)O[C@@H]2CO)cc1 (stereo partly specified)	inactive	–
O=C(Nc1ccc(O)cc1)c1ccccc1O	inactive	–
C=CCNC(=O)c1ccc2c3n(nc2c1)-c1ccc(C)cc1CO3	-15% [at 10 µM]	–
C=CC1=C2C=C(C3CC3)N(C(CO)CO)C=C2C(=O)C(C)(OC(=O)c2ccco2)C1=O (stereo unspecified)	-26.7% [at 10 µM]	–
Cc1cc2oc(=O)cc(-c3ccccc3)c2c(C)c1/C=C/c1ccc(F)cc1	inactive	–
Cc1cc(=O)oc(C)c1C(=O)NCCN(C)Cc1ccccc1	inactive	–
O=P(O)(O)C(O)c1ccc2ccccc2c1 (stereo unspecified)	inactive	–
CC1(OC(=O)C2CCCC2)C(=O)C=C2C=C(c3ccc(C#N)cc3)OC=C2C1=O (stereo unspecified)	inactive	–
COC(C)C(C(=O)OCC1=CCN2CC[C@H](O)[C@@H]12)C(C)C (stereo partly specified)	inactive	–

Structure (SMILES)	cytoprotection (ATP increase)	Potency
C[C@H](NC(=O)c1nc[nH]c1C(=O)N[C@@H](C)C(=O)OC(C)(C)C)C(=O)OC(C)(C)C	22% [at 10 µM]	–
CCCCc1nnc(NC(=O)CSc2nc(C)cc(=O)[nH]2)s1	inactive	–
CC1(C)O[C@@H]2C[C@@H]3[C@H]4C[C@@H](F)C5=CC(=O)C=C[C@]5(C)[C@@]4(F)[C@@H](O)C[C@]3(C)[C@]2(C(=O)CO)O1	inactive	–
O=C1CCC[C@@H]2CC(N3CCCCC3)C[C@@H]3CCN1[C@H]23 (stereo partly specified)	inactive	–
COc1ccc(C2(C#N)CCC(C(=O)O)CC2)cc1OC1CCCC1 (stereo unspecified)	inactive	–
CSCCC(=O)N1CCCC(CNC(=O)c2ccccc2Cl)C1 (stereo unspecified)	–	2.82 µM (active)
COCCN(C(=O)c1ccccc1F)c1c(N)n(Cc2ccccc2)c(=O)[nH]c1=O	inactive	–
COC(=O)C1(C(C)=O)CC2=CC[C@H]3C(=O)N(c4ccccc4)C(=O)[C@H]3[C@@H]2Cc2ccccc2[C@@H]1C[N+](=O)[O-] (stereo partly specified)	inactive	–
C#CCCOC(=O)N1C2=NC(C(=O)OC)=C(C(=O)OC)[C@@H]3N(C)c4ccc(OC)cc4[C@]23C[C@H]1C(=O)OC	-19.2% [at 10 µM]	–
COc1ccc(-c2nc(-c3ccccc3)oc2Nc2ccc3ccccc3c2)cc1	inactive	–
O=C(Nc1cccc(C(F)(F)F)c1)c1cc(Br)cc(Br)c1O	inactive	–
S=C(NCCCc1cnc[nH]1)NCCCN(Cc1ccc(Cl)c(Cl)c1)c1ccc(Br)cn1	inactive	–
O=C1OCCN1C(=O)[C@H]1[C@H](c2ccc(F)cc2)C(c2ccccc2)=NN1c1ccc(Br)cc1	inactive	–
CC(C)(Oc1ccc(C2CC2(Cl)Cl)cc1)C(=O)O (stereo unspecified)	inactive	–
C=C1O[C@@](CO)(n2cnc3c(N)ncnc32)[C@H](O)[C@@H]1O	inactive	–
CCOC(=O)C1CCCN(C(=O)c2cccc(S(=O)(=O)N3CCOCC3)c2)C1 (stereo unspecified)	21.6% [at 10 µM]	–
CC(C)(C)OC(=O)NCCCCC1=CC2=CC(=O)C(C)(OC(=O)c3cccs3)C(=O)C2=CO1 (stereo unspecified)	inactive	–
CCOC(=O)C1=C(C(=O)OCC)C(C(=O)OCC)N(S(=O)(=O)C(F)(F)F)c2ccccc21 (stereo unspecified)	inactive	–
C/C(CC(=O)NC(C)c1ccccc1)=N\NC(N)=S (stereo unspecified)	8.79% [at 10 µM]	–
COCOc1cc(OC)ccc1C(=O)/C=C/c1ccc([N+](=O)[O-])cc1	inactive	–
CCn1c(-c2ccncc2)n[nH]c1=S	inactive	–
CCCCC/C=C\C/C=C\CCCCCCCCCC(N)=O	inactive	–
